Data from the supplement of paper PMC8728848.
Shown is part of a subset that was picked to be rich in the strongest signals.

Assays:
Experiment in all cases: glycan array binding signal (z-score within array); higher = stronger binding
Conditions in all cases: glycan notation: IUPAC condensed, linker removed
[1] = molecular target: Fuc(a1-2)Gal(b1-3)GlcNAc(b1-2)Man(a1-3)[Fuc(a1-2)Gal(b1-3)GlcNAc(b1-2)Man(a1-6)]Man(b1-4)GlcNAc(b1-4)GlcNAc
How it was run: (§1)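 Glycan array data were curated from 3228 arrays in the Consortium for Functional Glycomics database and kept only where the protein sequence was available. Glycan names were converted to IUPAC-condensed notation, and columns mapping to the same glycan were averaged. The binding signal is a within-array Z-score, averaged across arrays of the same protein sequence at different concentrations or buffers and across linkers. Negative Z-scores can be read as non-binding.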

[2] = molecular target: Fuc(a1-2)Gal(b1-3)GlcNAc(b1-3)[Fuc(a1-2)Gal(b1-3)GlcNAc(b1-6)]GalNAc
How it was run: as §1

[3] = molecular target: Fuc(a1-2)Gal(b1-4)GlcNAc(b1-6)GalNAc
How it was run: as §1

[4] = molecular target: Fuc(a1-2)Gal(b1-4)GlcNAc6S
How it was run: as §1

[5] = molecular target: Fuc(a1-2)Gal3S(b1-4)GlcNAc
How it was run: as §1

[6] = molecular target: Fuc(a1-2)[Gal(a1-3)]Gal(b1-3)GalNAc
How it was run: as §1

[7] = molecular target: Fuc(a1-2)[Gal(a1-3)]Gal(b1-4)GlcNAc
How it was run: as §1

[8] = molecular target: Fuc(a1-2)[Gal(a1-3)]Gal(b1-4)[Fuc(a1-3)]GlcNAc
How it was run: as §1

[9] = molecular target: Gal(a1-3)Gal(b1-3)GlcNAc(b1-2)Man(a1-3)[Gal(a1-3)Gal(b1-3)GlcNAc(b1-2)Man(a1-6)]Man(b1-4)GlcNAc(b1-4)GlcNAc
How it was run: as §1

[10] = molecular target: Gal(a1-3)Gal(b1-3)[Fuc(a1-4)]GlcNAc(b1-2)Man(a1-3)[Gal(a1-3)Gal(b1-3)[Fuc(a1-4)]GlcNAc(b1-2)Man(a1-6)]Man(b1-4)GlcNAc(b1-4)GlcNAc
How it was run: as §1

[11] = molecular target: Gal(a1-3)Gal(b1-4)Glc
How it was run: as §1

[12] = molecular target: Gal(a1-4)Gal(b1-3)GlcNAc(b1-2)Man(a1-3)[Gal(a1-4)Gal(b1-3)GlcNAc(b1-2)Man(a1-6)]Man(b1-4)GlcNAc(b1-4)GlcNAc
How it was run: as §1

[13] = molecular target: Gal(b1-3)GlcNAc(a1-6)Gal(b1-4)GlcNAc
How it was run: as §1

[14] = molecular target: Gal(b1-3)GlcNAc(b1-2)Man(a1-3)[Gal(b1-3)GlcNAc(b1-2)Man(a1-6)]Man(b1-4)GlcNAc(b1-4)GlcNAc
How it was run: as §1

[15] = molecular target: Gal(b1-3)[GlcNAc(b1-6)]GalNAc
How it was run: as §1

[16] = molecular target: Gal(b1-4)GlcNAc(b1-2)Man
How it was run: as §1

[17] = molecular target: Gal(b1-4)GlcNAc(b1-2)Man(a1-3)Man(b1-4)GlcNAc(b1-4)GlcNAc
How it was run: as §1

[18] = molecular target: Gal(b1-4)GlcNAc(b1-2)Man(a1-3)[Gal(b1-4)GlcNAc(b1-2)Man(a1-6)]Man(b1-4)GlcNAc(b1-4)[Fuc(a1-6)]GlcNAc
How it was run: as §1

[19] = molecular target: Gal(b1-4)GlcNAc(b1-3)Gal(b1-3)GalNAc
How it was run: as §1

[20] = molecular target: Gal(b1-4)GlcNAc(b1-3)Gal(b1-4)GlcNAc(b1-2)Man(a1-3)[Gal(b1-4)GlcNAc(b1-3)Gal(b1-4)GlcNAc(b1-2)Man(a1-6)]Man(b1-4)GlcNAc(b1-4)GlcNAc
How it was run: as §1

[21] = molecular target: Gal(b1-4)GlcNAc(b1-3)Gal(b1-4)GlcNAc(b1-2)[Gal(b1-4)GlcNAc(b1-3)Gal(b1-4)GlcNAc(b1-6)]Man(a1-6)[Gal(b1-4)GlcNAc(b1-3)Gal(b1-4)GlcNAc(b1-2)Man(a1-3)]Man(b1-4)GlcNAc(b1-4)[Fuc(a1-6)]GlcNAc
How it was run: as §1

[22] = molecular target: Gal(b1-4)GlcNAc(b1-3)Gal(b1-4)GlcNAc(b1-3)Gal(b1-4)GlcNAc(b1-3)Gal(b1-4)GlcNAc(b1-3)Gal(b1-4)GlcNAc(b1-2)Man(a1-3)[Gal(b1-4)GlcNAc(b1-3)Gal(b1-4)GlcNAc(b1-3)Gal(b1-4)GlcNAc(b1-3)Gal(b1-4)GlcNAc(b1-3)Gal(b1-4)GlcNAc(b1-2)Man(a1-6)]Man(b1-4)GlcNAc(b1-4)GlcNAc
How it was run: as §1

[23] = molecular target: Gal(b1-4)GlcNAc(b1-3)Gal(b1-4)GlcNAc(b1-3)Gal(b1-4)GlcNAc(b1-3)Gal(b1-4)GlcNAc(b1-3)Gal(b1-4)GlcNAc(b1-2)[Gal(b1-4)GlcNAc(b1-3)Gal(b1-4)GlcNAc(b1-3)Gal(b1-4)GlcNAc(b1-3)Gal(b1-4)GlcNAc(b1-3)Gal(b1-4)GlcNAc(b1-6)]Man(a1-6)[Gal(b1-4)GlcNAc(b1-3)Gal(b1-4)GlcNAc(b1-3)Gal(b1-4)GlcNAc(b1-3)Gal(b1-4)GlcNAc(b1-3)Gal(b1-4)GlcNAc(b1-2)Man(a1-3)]Man(b1-4)GlcNAc(b1-4)[Fuc(a1-6)]GlcNAc
How it was run: as §1

[24] = molecular target: Gal6S(b1-4)GlcNAc
How it was run: as §1

[25] = molecular target: GalNAc(b1-3)GlcNAc
How it was run: as §1

[26] = molecular target: Glc(a1-6)Glc(a1-6)Glc
How it was run: as §1

[27] = molecular target: GlcA(b1-3)Gal
How it was run: as §1

[28] = molecular target: GlcNAc(b1-3)Gal(b1-4)GlcNAc(b1-3)Gal(b1-4)GlcNAc(b1-3)Gal(b1-4)GlcNAc(b1-2)Man(a1-3)[GlcNAc(b1-3)Gal(b1-4)GlcNAc(b1-3)Gal(b1-4)GlcNAc(b1-3)Gal(b1-4)GlcNAc(b1-2)Man(a1-6)]Man(b1-4)GlcNAc(b1-4)GlcNAc
How it was run: as §1

[29] = molecular target: Kdn(a2-3)Gal(b1-4)Glc
How it was run: as §1

[30] = molecular target: Man(a1-6)Man
How it was run: as §1

[31] = molecular target: Man(b1-4)GlcNAc
How it was run: as §1

[32] = molecular target: Neu5Ac(a2-3)Gal(b1-3)GalNAc
How it was run: as §1

[33] = molecular target: Neu5Ac(a2-3)Gal(b1-3)[Neu5Ac(a2-6)]GalNAc
How it was run: as §1

[34] = molecular target: Neu5Ac(a2-3)Gal(b1-3)]Neu5Ac(a2-3)Gal(b1-4)]GlcNAc
How it was run: as §1

[35] = molecular target: Neu5Ac(a2-3)Gal(b1-4)GlcNAc(b1-2)Man(a1-3)[Neu5Ac(a2-3)Gal(b1-4)GlcNAc(b1-2)Man(a1-6)]Man(b1-4)GlcNAc(b1-4)GlcNAc
How it was run: as §1

[36] = molecular target: Neu5Ac(a2-3)Gal6S(b1-4)GlcNAc
How it was run: as §1

[37] = molecular target: Neu5Ac(a2-3)[GalNAc(b1-4)]Gal(b1-4)GlcNAc
How it was run: as §1

[38] = molecular target: Neu5Ac(a2-6)Gal(b1-4)GlcNAc(b1-3)Gal(b1-3)GlcNAc
How it was run: as §1

[39] = molecular target: Neu5Ac(a2-6)Gal(b1-4)GlcNAc(b1-3)Gal(b1-4)GlcNAc(b1-2)Man(a1-3)[Neu5Ac(a2-6)Gal(b1-4)GlcNAc(b1-3)Gal(b1-4)GlcNAc(b1-2)Man(a1-6)]GalNAc
How it was run: as §1

[40] = molecular target: Neu5Ac(a2-6)Gal(b1-4)GlcNAc(b1-3)Gal(b1-4)GlcNAc(b1-3)GalNAc
How it was run: as §1

[41] = molecular target: Neu5Ac(a2-8)Neu5Gc(a2-3)Gal(b1-4)GlcNAc
How it was run: as §1

[42] = molecular target: Neu5Gc(a2-3)Gal(b1-4)Glc
How it was run: as §1

[43] = molecular target: Neu5Gc(a2-3)Gal(b1-4)[Fuc(a1-3)]GlcNAc
How it was run: as §1

[44] = molecular target: Neu5Gc(b2-6)Gal(b1-4)GlcNAc
How it was run: as §1

B1: PX9961H-bth-557-24-557 (Bacteroides thetaiotaomicron) (protein)
chain: EETRTEVEKKNYMNNAEEAKDVLLGVYRTNTLDAMYGYYLSILFNLGTDISQVEGSGNENFRIIPTNSFPTTQSEVQQTWAALYTGIYRANDFLERISNKIGSYTTTDKKLATLYIAEARALRGMFYFELVRRFGNVVLMTSTQMSNQNPATYVQSAPEKVYEYIEDDLLYACDILPYATDDQYRESNDYRFSKGAALGLLTKVYATWAGYPVKDESKWEAAAKTARILVESGKHGLLKDYEQLWKNTCNGTWDPTESLIEISFYSPTVSGNSDPVGRIGKWNGVKTTAIAGVRGSCAANVKVVHTFVLDWREDVSDIRRDLSIANYQYTDTKKSLWVAGASDTDESAAEKDADPTKAQKNKQNYTPAKWDIQKYVTTNSFINNDKSNVNWYFLRYADVLLLYAEALNEWKHGPDAEAYNAINAVRRRGYGNPSNTSACDLPQGLDETSFREAVRKERSYELSFEGHRRQDLIRWGIYYKTVQATAKELGYWWEGTGSPNYSVATYTEEGKHELFPIPQRDMDLCIQFNQNPKW
- glycan array binding signal (z-score) [1]: 3.58
- glycan array binding signal (z-score) [2]: -0.177
- glycan array binding signal (z-score) [3]: -0.051
- glycan array binding signal (z-score) [4]: -0.38
- glycan array binding signal (z-score) [5]: 0.014
- glycan array binding signal (z-score) [6]: -0.242
- glycan array binding signal (z-score) [7]: -0.408
- glycan array binding signal (z-score) [8]: -0.18
- glycan array binding signal (z-score) [9]: 4.31
- glycan array binding signal (z-score) [10]: -0.134
- glycan array binding signal (z-score) [11]: -0.054
- glycan array binding signal (z-score) [12]: 5.85
- glycan array binding signal (z-score) [13]: -0.025
- glycan array binding signal (z-score) [14]: 5.54
- glycan array binding signal (z-score) [15]: -0.03
- glycan array binding signal (z-score) [16]: -0.104
- glycan array binding signal (z-score) [17]: 10.2
- glycan array binding signal (z-score) [18]: 4.19
- glycan array binding signal (z-score) [19]: 0.039
- glycan array binding signal (z-score) [20]: 3.35
- glycan array binding signal (z-score) [21]: 3.59
- glycan array binding signal (z-score) [22]: 5.22
- glycan array binding signal (z-score) [23]: 4.46
- glycan array binding signal (z-score) [24]: -0.033
- glycan array binding signal (z-score) [25]: -0.542
- glycan array binding signal (z-score) [26]: -0.402
- glycan array binding signal (z-score) [27]: -0.564
- glycan array binding signal (z-score) [28]: -0.299
- glycan array binding signal (z-score) [29]: -0.397
- glycan array binding signal (z-score) [30]: -0.064
- glycan array binding signal (z-score) [31]: -0.424
- glycan array binding signal (z-score) [32]: -0.207
- glycan array binding signal (z-score) [33]: -0.299
- glycan array binding signal (z-score) [34]: -0.127
- glycan array binding signal (z-score) [35]: -0.412
- glycan array binding signal (z-score) [36]: -0.532
- glycan array binding signal (z-score) [37]: -0.571
- glycan array binding signal (z-score) [38]: -0.166
- glycan array binding signal (z-score) [39]: 0.218
- glycan array binding signal (z-score) [40]: -0.503
- glycan array binding signal (z-score) [41]: 7.98
- glycan array binding signal (z-score) [42]: -0.062
- glycan array binding signal (z-score) [43]: -0.313
- glycan array binding signal (z-score) [44]: -0.202
